Results on four compounds are retold here after PubChem BioAssay (NCATS).

“And” between values parts separate entries of the source, which are not always exact repeats. Identical values can stand only once. A number with no mark means an inactive call. Results filed as inconclusive are left out. The source made the active and inactive calls. Unless noted, the call rests on the fitted dose curve; in most records, active means well fitted curve in the direction sought with a large enough effect; inconclusive means small, poorly fitted or top-dose-only effect, or another doubt; inactive means no such curve, though single readings can be large; an effect the other way counts as inactive or inconclusive.

Test [1] can be described thus: AP1 Signaling Pathway (AID 357; active means well fitted curve in either direction with a large enough effect, not every such curve was filed as active;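 further: ME-180 reporter cells stimulated with EGF at its EC50 level; on the % scale 0 is the no-effect control and ±100 the full control effect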). Conditions: ME-180 AP-1-bla reporter, EGF-induced, beta-lactamase ratio, 5 h; at 7.69 µM (top of the series) unless noted. The essentials: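 First, ME-180 AP-1-bla cells were cultured overnight at 37 °C in low-serum Opti-MEM. Next, titrated compounds with EC50 EGF were incubated 5 hours. Finally, CCF4 was added for 2.5 hours and the 460/530 nm ratio recorded.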

In test [2] the target is Cytochrome P450 1A2 (Homo sapiens) (UniProt P05177). Put plainly: p450-cyp1a2 (AID 410; calls by dose curve). In short, it runs like this:
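20nM CYP1A2, 100uM Luciferin-ME (=Km), 100mM KPO4; cpd 10 min RT; +NADPH regen, 60 min RT; stop/detect 20 min; luminescence. Normalized to furafylline 57 uM = full inhibition.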

Test [3] can be described thus: NFAT Signaling Pathway (AID 444; active means well fitted curve in either direction with a large enough effect, not every such curve was filed as active;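 further: carbachol stimulus at about its EC50 of 1 µM final; on the % scale 0 is the no-effect control and ±100 the full control effect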). Conditions: Jurkat NFAT-bla M1, carbachol, beta-lactamase ratio, 5 h; at 7.69 µM (top of the series) unless noted. In short, it runs like this:
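Read-out: CCF4 FRET ratio (460 nm/530 nm) after 1 h RT dye loading, used for %activity and AC50 from titration series. Cells: Jurkat NFAT-β-lactamase/M1 line, treated with compound plus 1 uM carbachol for 5 h, 37 °C.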

A short description of test [4]: Stat Signaling Pathway (AID 446; active means well fitted curve in either direction with a large enough effect, not every such curve was filed as active;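 further: ME-180 cervical cancer cells given 40 pM IL-6 alongside compound; SIE-controlled beta-lactamase reporter measured as 460/530 nm FRET emission ratio; on the % scale 0 is the no-effect control and ±100 the full control effect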). To be noted: ME-180 (cervical carcinoma) SIE beta-lactamase reporter, IL-6 stimulated, 5 h; at 7.69 µM (top of the series) unless noted. In short, it runs like this: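 FRET read-out (405 nm excitation, 460/530 nm emission) of a beta-lactamase reporter under a STAT-inducible element in ME-180 cervical carcinoma cells. Cells with compound receive 40 pM IL-6 for 5 h. Values are normalised to AC90 stimulation and AC90 JAK-inhibitor controls.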

The target of test [5] is Glucocorticoid receptor (Homo sapiens) (UniProt P04150). Put plainly: GR-GFP Redistribution (AID 450;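 active means compounds whose dose series gives a full or clear partial fitted curve of increased nuclear translocation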; further: potency means the concentration at half of the fitted maximal effect). Conditions: U2OS GR-GFP nuclear translocation, laser cytometry, 2 h.
Glucocorticoid receptor (Homo sapiens), sequence (P04150 whole entry, looked up): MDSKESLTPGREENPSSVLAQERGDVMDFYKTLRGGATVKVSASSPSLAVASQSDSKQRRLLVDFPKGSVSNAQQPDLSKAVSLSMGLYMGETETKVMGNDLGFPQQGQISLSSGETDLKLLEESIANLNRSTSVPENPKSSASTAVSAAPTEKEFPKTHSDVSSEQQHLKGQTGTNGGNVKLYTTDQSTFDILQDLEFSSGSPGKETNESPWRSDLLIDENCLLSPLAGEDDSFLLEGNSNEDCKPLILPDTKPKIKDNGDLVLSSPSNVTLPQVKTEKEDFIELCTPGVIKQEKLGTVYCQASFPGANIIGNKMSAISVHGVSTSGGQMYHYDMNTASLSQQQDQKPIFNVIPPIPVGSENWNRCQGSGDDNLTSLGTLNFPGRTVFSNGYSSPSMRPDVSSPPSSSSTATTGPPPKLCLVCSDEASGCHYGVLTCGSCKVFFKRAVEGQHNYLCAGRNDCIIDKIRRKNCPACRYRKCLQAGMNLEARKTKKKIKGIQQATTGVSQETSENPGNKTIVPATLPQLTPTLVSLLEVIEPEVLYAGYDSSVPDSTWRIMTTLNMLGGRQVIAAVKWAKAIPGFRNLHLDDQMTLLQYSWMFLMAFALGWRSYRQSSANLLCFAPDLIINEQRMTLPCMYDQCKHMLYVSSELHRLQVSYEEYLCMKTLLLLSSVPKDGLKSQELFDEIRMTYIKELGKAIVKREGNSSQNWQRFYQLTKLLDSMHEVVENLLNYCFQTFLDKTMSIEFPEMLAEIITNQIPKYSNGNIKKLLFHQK
Test [6] has the same target. Put plainly: GR-EFC Redistribution (AID 451; calls by dose curve; further: potency means the concentration at half of the fitted maximal effect). Conditions: CHO-K1 GR-EFC translocation, beta-gal luminescence, 2 h. In short, it runs like this:
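Translocation of GR-ED fusion to nuclear EA restores b-gal, read by luminescence after 1 h room-temperature detection. Engineered CHO-K1 biosensor cells, 1,000/well, exposed 2 h at 37 C to titrations up to 46 uM final.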

The target in test [7] is Guanine nucleotide-binding protein G(i) subunit alpha-1 (Homo sapiens) (UniProt P63096). Put plainly: qHTS Assay for Inhibitors of RGS12 GoLoco Motif Activity (Green Fluorophore) (AID 879).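 Further: 0% = labeled peptide with Gαi1 and full inhibition = labeled peptide alone without protein; negative values mean loss of peptide binding seen as reduced polarization.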 In short, it runs like this:
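A drop in FITC polarization marked displacement of the FITC-tagged RGS12 GoLoco peptide (10 nM) from Gαi1 (50 nM). Compounds were incubated 10 min at room temperature in Tris pH 7.5 buffer containing 150 mM NaCl, 0.1 mM GDP and 0.05% NP40; unlabeled peptide titration served as control.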

In test [8] the target is Cytochrome P450 3A4 (Homo sapiens) (UniProt P08684). Put plainly: qHTS Assay for Activators of Cytochrome P450 3A4 (AID 885). Further: nearly all actives have a fitted effect of over 65% in size. The essentials: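 Luminescent readout of luciferin formed from 25 uM Luciferin-PPXE (KM level) by 20 nM CYP3A4 in 200 mM KPO4, with 60 min NADPH-driven reaction at room temperature after 10 min compound exposure. Ketoconazole (57 uM) defined 100% inhibition.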
Cytochrome P450 3A4 (Homo sapiens), sequence (P08684 whole entry, looked up): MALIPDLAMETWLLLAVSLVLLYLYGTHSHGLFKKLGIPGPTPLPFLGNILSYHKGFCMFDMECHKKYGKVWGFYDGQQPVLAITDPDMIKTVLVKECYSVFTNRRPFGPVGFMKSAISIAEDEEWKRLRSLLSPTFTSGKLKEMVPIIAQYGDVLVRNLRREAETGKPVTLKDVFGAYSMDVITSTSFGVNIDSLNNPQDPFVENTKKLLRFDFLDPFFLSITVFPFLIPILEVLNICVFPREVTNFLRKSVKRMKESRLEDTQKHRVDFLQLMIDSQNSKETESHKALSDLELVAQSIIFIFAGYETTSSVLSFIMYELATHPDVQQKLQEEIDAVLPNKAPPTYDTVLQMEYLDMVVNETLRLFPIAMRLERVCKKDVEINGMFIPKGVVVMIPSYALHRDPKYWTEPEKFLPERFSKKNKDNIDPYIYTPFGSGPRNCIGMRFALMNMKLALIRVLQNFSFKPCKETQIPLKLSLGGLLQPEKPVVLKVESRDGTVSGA

Test [9] is described as follows: qHTS Assay for Identification of Small Molecule Agonists for Thrombopoietin (TPO) Signaling Pathway (AID 917). Further: on the % scale 0 is the no-effect control and ±100 the full control effect. In short, it runs like this: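 Stimulation at the TPO EC50 (26 pM final) was used to detect activators. Ba/F3 mouse cells bearing human TPO receptor and a luciferase reporter under the Glycoprotein IIb promoter were exposed to compounds for 24 hrs at 37 C.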

For test [10], the target named is Pyruvate kinase (Leishmania mexicana) (UniProt Q27686). Put plainly: qHTS Validation Assay for Inhibitors of Leishmania Mexicana Pyruvate Kinase (AID 945).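 Further: 0% = DMSO only neutral control wells.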 The essentials: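 Eight-point qHTS titrations; enzyme 0.2 nM LmPYK (E451W mutant); substrates 0.5 mM PEP, 0.1 mM ADP; 7 mM MgCl2; 1 h room temperature; PKLight luminescence normalized to neutral control.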
Pyruvate kinase (Leishmania mexicana), sequence (Q27686 2-499 E452W): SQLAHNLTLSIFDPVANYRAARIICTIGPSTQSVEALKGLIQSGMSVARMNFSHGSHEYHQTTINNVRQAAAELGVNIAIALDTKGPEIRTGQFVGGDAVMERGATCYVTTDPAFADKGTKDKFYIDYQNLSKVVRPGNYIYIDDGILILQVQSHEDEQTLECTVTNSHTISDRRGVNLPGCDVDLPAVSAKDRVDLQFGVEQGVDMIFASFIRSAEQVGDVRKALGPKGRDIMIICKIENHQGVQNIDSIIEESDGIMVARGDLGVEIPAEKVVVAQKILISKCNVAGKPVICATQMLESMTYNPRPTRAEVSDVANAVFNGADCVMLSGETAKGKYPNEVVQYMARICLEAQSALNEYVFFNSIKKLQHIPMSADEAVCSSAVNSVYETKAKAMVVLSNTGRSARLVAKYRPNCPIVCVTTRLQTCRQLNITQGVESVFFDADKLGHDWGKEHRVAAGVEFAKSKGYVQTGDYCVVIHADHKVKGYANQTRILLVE
Test [11] concerns the target Pyruvate kinase PKM (Homo sapiens) (UniProt P14618). Put plainly: qHTS Assay for Activators of Human Muscle Pyruvate Kinase (AID 954; active means well fitted curve in the direction sought with a large enough effect, not every such curve was filed as active;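 further: 0% = uninhibited enzyme and -100% = no enzyme or full thiadiazolimine inhibition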). In short, it runs like this: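 ATP production by PKM2 detected via luciferase luminescence after 1 h room-temperature reaction (0.1 nM enzyme, PEP at Km 0.5 mM, ADP 0.1 mM, pH 7.2 imidazole buffer). Inhibition scaled to no-enzyme control; activation referenced to 0.3 nM enzyme wells.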

Test [12] addresses Alpha-galactosidase (Coffea arabica) (UniProt Q42656). Put plainly: Counterscreen for Glucocerebrosidase Inhibitors: qHTS Assay for Coffee Bean alpha-Galactosidase at pH 4.5 (AID 957).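 Further: plate controls were enzyme alone for no effect and no enzyme for full effect.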 The essentials:
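Fluorogenic read-out: 4-methylumbelliferone at Ex 365/Em 440 nm after NaOH/glycine stop (pH 10). Enzyme 2 nM, 4-MU-alpha-galactoside 80 uM, citrate buffer pH 4.5, 20 min RT; normalized to no-enzyme and enzyme controls.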

Test [13] addresses Alpha-galactosidase A (Homo sapiens) (UniProt P06280). Put plainly: Counterscreen for Glucocerebrosidase Inhibitors: qHTS Assay for Human alpha-Galactosidase at pH 4.5 (AID 992). Further: 0% is about no effect. In short, it runs like this: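 Fluorogenic 1536-well qHTS at pH 4.5 (citrate, Tween-20): 2 nM enzyme, 80 uM 4-MU-alpha-galactoside, 20 min room temperature, NaOH/glycine stop. Titration 0.7 nM to 77 uM, data normalized to no-enzyme and full-activity controls, Hill-fitted AC50.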

Test [14] concerns the target alpha-glucosidase (Oryza sativa, rice) (UniProt Q653V4). Put plainly: Counterscreen for Glucocerebrosidase Inhibitors: qHTS Assay for Rice alpha-Glucosidase at pH 5.0 (AID 997).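 Further: 0% = full activity with enzyme and -100% = basal without enzyme.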 In short, it runs like this:
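Endpoint fluorogenic assay at pH 5.0: compounds (0.7 nM to 77 uM) titrated against 4 nM rice enzyme and 400 uM 4-MU-alpha-glucoside for 20 min at room temperature; NaOH/glycine stop, read ex 365/em 440 nm, Hill-fitted AC50.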

The target in test [15] is Alpha-galactosidase (Coffea arabica) (UniProt Q42656). Put plainly: Counterscreen for Glucocerebrosidase Inhibitors: qHTS Assay for Coffee Bean alpha-Galactosidase at pH 5.9 (AID 998).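 Further: plate controls were uninhibited enzyme for no effect and no-enzyme basal signal for full effect.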 In short, it runs like this:
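Fluorogenic 4-MU substrate hydrolysis, 80 uM substrate and 2 nM coffee bean alpha-galactosidase, pH 5.9 citrate buffer, 20 min at room temperature, then NaOH/glycine stop. Titration 0.7 nM–77 uM, normalized to no-enzyme and enzyme controls, AC50 via Hill equation.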

Test [16] addresses Mitogen-activated protein kinase 10 (Mus musculus) (UniProt Q61831). Put plainly: JNK3 AlphaScreen Assay (AID 530; active means well fitted curve in either direction with a large enough effect, not every such curve was filed as active). In short, it runs like this: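 Kinase buffer: 20 mM Tris-HCl pH 7.6, 10 mM MgCl2, 1 mM DTT, 0.1 mM Na3VO4, 0.01% Tween-20; ATP 10 uM. Substrate biotin-GST-cJun(1-79), enzyme from activated HepG2 lysates. Detection by Ser73 phospho-antibody AlphaScreen.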
In test [17] the target is 3',5'-cyclic-AMP phosphodiesterase 4B (Homo sapiens) (UniProt Q07343). Put plainly: qHTS Assay for Inhibitors of PDE-IV (AID 607; active means well fitted activation curve with a large enough effect in the main read-out, with a control signal flat, not every such curve was filed as active; further: % of control where 0% means no effect). In short, it runs like this: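 Cell-based read-out of cAMP via a modified cyclic nucleotide-gated channel and membrane potential dye (535/590 nm) in HEK293 cells expressing PDE4 endogenously. Compounds tested up to 22.9 uM final; 100 uM RO 20-1724 reference.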
3',5'-cyclic-AMP phosphodiesterase 4B (Homo sapiens), sequence (Q07343 whole entry, looked up): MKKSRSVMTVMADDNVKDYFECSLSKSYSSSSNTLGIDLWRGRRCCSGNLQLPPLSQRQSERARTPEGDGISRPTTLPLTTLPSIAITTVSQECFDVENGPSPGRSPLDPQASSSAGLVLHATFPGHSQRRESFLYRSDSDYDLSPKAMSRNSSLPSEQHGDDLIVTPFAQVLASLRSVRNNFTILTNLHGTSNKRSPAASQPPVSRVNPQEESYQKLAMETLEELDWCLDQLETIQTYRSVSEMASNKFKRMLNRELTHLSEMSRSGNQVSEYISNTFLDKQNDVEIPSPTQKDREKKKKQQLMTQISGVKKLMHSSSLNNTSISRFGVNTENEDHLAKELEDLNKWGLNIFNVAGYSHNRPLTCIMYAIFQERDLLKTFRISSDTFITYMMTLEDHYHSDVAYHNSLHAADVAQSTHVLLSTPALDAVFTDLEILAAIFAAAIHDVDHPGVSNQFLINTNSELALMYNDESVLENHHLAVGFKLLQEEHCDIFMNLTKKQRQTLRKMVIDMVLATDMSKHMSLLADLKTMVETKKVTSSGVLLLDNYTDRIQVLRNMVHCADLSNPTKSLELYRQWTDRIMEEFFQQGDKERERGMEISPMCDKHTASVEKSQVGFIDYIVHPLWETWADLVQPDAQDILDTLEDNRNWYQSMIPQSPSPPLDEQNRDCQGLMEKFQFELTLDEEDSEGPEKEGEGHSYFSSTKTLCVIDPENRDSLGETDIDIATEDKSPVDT

Test [18] concerns the target Muscarinic acetylcholine receptor M1 (Rattus norvegicus) (UniProt P08482). Put plainly: qHTS Assay for Antagonists of Acetylcholine Muscarinic M1 Receptor: Measurement of IP-One Response (AID 944). Further: nearly all actives have a fitted effect of over 75% in size. In short, it runs like this:
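Read-out: HTRF competition between d2-IP1 and Eu-cryptate anti-IP1 antibody, emission 620 and 665 nm. Stimulus was carbachol, EC80 (200 nM), for 30 min in M1-CHO cells (rat receptor), after 10 min compound pre-treatment.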

Alpha-galactosidase A (Homo sapiens), sequence (P06280 whole entry, looked up): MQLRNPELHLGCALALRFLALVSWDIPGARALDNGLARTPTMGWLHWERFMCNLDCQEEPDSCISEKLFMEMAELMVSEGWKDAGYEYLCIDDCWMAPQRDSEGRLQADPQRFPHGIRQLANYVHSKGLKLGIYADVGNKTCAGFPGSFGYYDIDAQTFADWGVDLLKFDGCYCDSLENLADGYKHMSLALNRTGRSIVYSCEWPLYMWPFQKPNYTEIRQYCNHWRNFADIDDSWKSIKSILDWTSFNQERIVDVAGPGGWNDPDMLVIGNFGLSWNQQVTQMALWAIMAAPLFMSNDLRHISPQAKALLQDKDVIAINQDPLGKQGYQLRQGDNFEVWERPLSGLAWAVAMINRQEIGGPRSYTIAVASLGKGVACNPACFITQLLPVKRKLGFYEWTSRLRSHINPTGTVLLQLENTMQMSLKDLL
Pyruvate kinase PKM (Homo sapiens), sequence (P14618 whole entry, looked up): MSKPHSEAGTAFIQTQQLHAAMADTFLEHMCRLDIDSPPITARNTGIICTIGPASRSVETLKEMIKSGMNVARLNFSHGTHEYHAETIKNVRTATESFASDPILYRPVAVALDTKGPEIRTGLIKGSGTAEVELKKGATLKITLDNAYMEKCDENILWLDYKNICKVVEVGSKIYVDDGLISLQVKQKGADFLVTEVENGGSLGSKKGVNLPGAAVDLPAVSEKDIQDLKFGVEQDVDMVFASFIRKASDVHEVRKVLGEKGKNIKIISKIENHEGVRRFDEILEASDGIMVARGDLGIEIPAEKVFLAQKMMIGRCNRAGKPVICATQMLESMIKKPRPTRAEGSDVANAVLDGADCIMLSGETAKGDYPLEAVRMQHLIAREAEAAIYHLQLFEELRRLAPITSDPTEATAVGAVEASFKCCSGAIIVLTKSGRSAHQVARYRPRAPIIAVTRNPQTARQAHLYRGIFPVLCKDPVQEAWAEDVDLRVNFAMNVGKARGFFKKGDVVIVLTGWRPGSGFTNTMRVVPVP
Guanine nucleotide-binding protein G(i) subunit alpha-1 (Homo sapiens), sequence (P63096 whole entry, looked up): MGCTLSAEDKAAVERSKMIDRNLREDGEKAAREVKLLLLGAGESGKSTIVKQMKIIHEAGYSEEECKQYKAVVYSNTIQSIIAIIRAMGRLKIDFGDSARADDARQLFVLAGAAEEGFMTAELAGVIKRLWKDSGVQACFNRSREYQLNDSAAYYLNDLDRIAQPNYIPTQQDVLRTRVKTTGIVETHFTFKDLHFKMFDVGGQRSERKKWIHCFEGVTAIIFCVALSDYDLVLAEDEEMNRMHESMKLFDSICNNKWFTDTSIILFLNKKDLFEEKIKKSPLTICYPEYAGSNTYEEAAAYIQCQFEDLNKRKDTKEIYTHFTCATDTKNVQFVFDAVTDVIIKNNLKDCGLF
Cytochrome P450 1A2 (Homo sapiens), sequence (P05177 whole entry, looked up): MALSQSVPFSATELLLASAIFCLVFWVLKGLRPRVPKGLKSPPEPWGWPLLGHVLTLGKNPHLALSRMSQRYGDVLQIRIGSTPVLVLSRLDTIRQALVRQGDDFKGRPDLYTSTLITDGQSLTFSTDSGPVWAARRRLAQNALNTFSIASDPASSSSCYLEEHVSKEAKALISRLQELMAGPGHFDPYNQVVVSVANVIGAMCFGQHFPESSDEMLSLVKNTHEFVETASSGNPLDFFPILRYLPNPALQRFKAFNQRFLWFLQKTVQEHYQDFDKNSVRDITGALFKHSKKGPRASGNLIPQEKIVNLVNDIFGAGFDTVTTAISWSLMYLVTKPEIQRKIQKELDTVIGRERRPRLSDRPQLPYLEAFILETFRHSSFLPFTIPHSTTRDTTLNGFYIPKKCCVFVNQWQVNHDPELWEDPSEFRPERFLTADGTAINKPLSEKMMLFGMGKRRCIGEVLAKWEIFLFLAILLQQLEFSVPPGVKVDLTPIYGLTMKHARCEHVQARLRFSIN
Alpha-galactosidase (Coffea arabica), sequence (Q42656 whole entry, looked up): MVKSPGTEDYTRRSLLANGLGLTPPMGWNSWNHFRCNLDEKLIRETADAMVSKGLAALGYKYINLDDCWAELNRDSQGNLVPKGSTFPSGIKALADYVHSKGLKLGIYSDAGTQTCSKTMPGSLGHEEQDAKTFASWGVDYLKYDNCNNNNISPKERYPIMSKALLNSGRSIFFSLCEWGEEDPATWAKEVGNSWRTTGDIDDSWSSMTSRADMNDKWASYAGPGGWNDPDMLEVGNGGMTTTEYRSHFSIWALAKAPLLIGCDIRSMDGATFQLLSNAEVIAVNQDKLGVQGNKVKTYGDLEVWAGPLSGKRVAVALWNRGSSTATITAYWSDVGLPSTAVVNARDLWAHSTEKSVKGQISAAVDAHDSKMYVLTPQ

Take `C[N+]1(C)C2CC(OC(=O)C(CO)c3ccccc3)CC1[C@@H]1O[C@H]21` (stereo partly specified): the activity change, negative = inhibition in [1] was -8.85% [at 38 µM] and -6.94% [at 38 µM]; in test [3] it was -56.8% [at 38 µM] (active). The Potency result in [2] and in test [8] was “inactive” in each case. For the same compound, the activity, negative = inhibition in test [4] was 5.12% [at 38 µM] and -2.5% [at 38 µM]. Moreover, the Potency in test [5] and in test [6] was more than 46 µM each time. For the same compound, the result in test [7], in test [9], in test [10], in test [11], in test [12] and in test [13] was inactive. Further, the outcome in [14] and in test [15] was inactive.
Regarding `C[C@H](Br)C(=O)N[C@H](CO)C(=O)O`, the activity change, negative = inhibition was -6.82% in test [1], 5.22% in [3] and 0.572% [at 11.4 µM] in test [16]. The Potency result in test [2] is “inactive”. The activity, negative = inhibition in [4] was -2.06%. Besides, in [6], the Potency was more than 9.22 µM. Also, in test [17], the call was inactive.
`Nc1ncnc2c1ncn2[C@@H]1O[C@@H](COP(=O)(O)CP(=O)(O)OP(=O)(O)O)[C@H](O)[C@@H]1O`: the figures for the activity change, negative = inhibition in test [1] and in [3] were -0.584% [at 38 µM] and 3.86% [at 38 µM], respectively. Besides, the Potency entry in [2], in test [16] and in test [18] was “inactive” each time. In [4], the activity, negative = inhibition was -9.36% [at 38 µM]. Besides, the Potency in [6] was more than 46 µM. For the same compound, the outcome in [17], in test [7], in test [9], in [10], in [11] and in test [12] was inactive. Also, the result in [13], in test [14] and in [15] was inactive.
Regarding `C[C@H](CN(C)C)C(C#N)(c1ccccc1)c1ccccc1`, the activity change, negative = inhibition in test [1] is 0.906%; in test [2], -3.4% [at 2.29 µM]; in test [16], 6.57% [at 11.4 µM]. For the same compound, the activity, negative = inhibition in test [4] is 4.38%. Moreover, the Potency in [5] is more than 46 µM; in test [6], more than 9.22 µM. In addition, the call in [17] was inactive. Further, in test [8], the activity change, positive = activation was -41.5% [at 11.4 µM].
